Among all 360,000 compounds or so, about 780 (0.22%) were called active. The list comes from a sample in which actives are over-represented; it also holds similar structures and randomly drawn compounds. Values without a mark were called inactive. Rule as the data show it: active = inhibition above about 8.5% (passing the limit was not always enough); inconclusive = no clear call, values can overlap the other calls.

Here are results for 88 molecules from PubChem BioAssay AID588549 (Broad Institute, 2011).

This experiment concerns Mycobacterium tuberculosis FadD28 fatty-acid-AMP ligase. Nature of the experiment: inhibitors of FadD28 bisubstrate probe binding, primary screen, biochemical, fluorescence polarization, single point (AID 588549). The following applies: at 12.5 µM, stronger effect = higher value. (In general: Polarisation of emitted light reports the rotation of a fluorescent probe.)
With `CCN(CC(=O)NCc1cccs1)C(=O)c1cccc(S(=O)(=O)Nc2ccccc2OC)c1`, the inhibition is -3.38%. Under `COCCCn1c(-c2cccs2)nc2nc3ccccc3nc21` stands -0.0615%; under `COc1cc(OC)cc(C(=O)NC2CCN(C(=O)N3c4ccccc4Sc4ccccc43)CC2)c1`, -5.05%; under `CCn1cc(/C=C(\NC(=O)c2ccc(C)cc2)C(=O)NCCN2CCOCC2)c2ccccc21`, 1.23%. In the case of `O=C(CSc1n[nH]c(=O)n1-c1ccccc1)Nc1ccccc1C(F)(F)F`, the inhibition was -1.05%.

As to `CN(C(=O)CN1C(=O)CCSc2ccc(S(=O)(=O)N3CCCC3)cc21)c1ccccc1`, the inhibition was -0.827%. On to `CC(=O)c1nn(-c2cccc(C(F)(F)F)c2)c(=O)[nH]c1=O`, for which the inhibition was -2.32%.

`CCc1ccc(-c2cc(C)no2)cc1S(=O)(=O)NCCc1ccc(S(N)(=O)=O)cc1`: the inhibition was -1.2%. For the molecule `O=S(=O)(NCC1OCCc2ccccc21)c1ccccc1` (stereo not drawn), the inhibition was -0.133%. As for `COc1c(O)cc2oc(-c3ccc(O)c(O)c3)cc(=O)c2c1O`, the figure is 13.9% (active); as for `C[C@H]1CN([C@@H](C)CO)C(=O)c2cc(C3=CCCCC3)cnc2O[C@@H]1CN(C)C(=O)Cc1ccccc1`, -1.03%; as for `NNC(=O)COc1ccc(C2SCCS2)cc1`, -1.11%. As for `O=C(Cn1ccc([N+](=O)[O-])n1)NCc1cccs1`, the figure is -2.06%; as for `CN(C)c1ccc(Nc2c3c4c(cccc4n(C)c2=O)C(=O)c2ccccc2-3)cc1`, -0.49%; as for `CC(C)C(NC(=O)c1c(F)cccc1F)C(=O)NNC(=O)c1ccccc1` (stereo not drawn), -3.91%. With `COC(=O)c1cc(Oc2ccc(S(=O)(=O)N3CCOCC3)cc2[N+](=O)[O-])cc(C(=O)OC)c1`, the inhibition was 0.28%.

For the molecule `CN(C(=O)C1CCN(c2ncnc3c2nc2n3CCCCC2)CC1)C1CCCCC1`, the inhibition was -3.36%. In the case of `O=C(O)c1ccccc1N=N/C(=N/Nc1cc(S(=O)(=O)O)ccc1O)c1ccccc1`, the inhibition was 8.82% (active).

With `CCC(C)C(CO)NC(=O)/C=C/[C@H]1O[C@@H](n2cnc3c(NC(=O)c4ccccc4)ncnc32)[C@H](O)[C@@H]1O` (stereo partly drawn), the inhibition was -0.392%. Under `COC(=O)[C@H](C(C)C)n1c(C)c(C(C)=O)c(C(C)=O)c1C` stands -1.13%; under `CSc1ccc(CN2CCC2(C)C(=O)Nc2ccc(C)c(O)c2)cc1` (stereo not drawn), -2.96%. Under `COCCNC(=O)c1ccc2nc(Cc3ccc(OC)c(OC)c3)oc2c1` stands -2.89%; under `Cc1ccc(CNC(=O)CCNS(=O)(=O)c2cccc3nonc23)cc1`, 0.736%; under `COCCNC(=O)CCCn1c(=O)c2ccccc2n(Cc2cccc([N+](=O)[O-])c2)c1=O`, -2.03%. For `CC(C)CC(N=C1NC(C)(C)Cc2ccccc21)C(=O)O` (stereo not drawn), the inhibition is -3.18%.

For the molecule `COC(=O)C1(C)CC1(c1ccccc1)c1ccccc1` (stereo not drawn), the inhibition is -0.161%.

Regarding `COC(=O)CCCCC1=CCC2C(=O)C=C(O)C2C1` (stereo not drawn), the inhibition is -1.93%. With `O=[N+]([O-])c1cc(Cl)cc(/C=N/NC(=S)Nc2cc(S(=O)(=O)N3CCOCC3)ccc2Cl)c1O`, the inhibition was 22.5% (active).

For the molecule `CC1CCCC(C)N1C(=O)COC(=O)COc1ccccc1C#N` (stereo not drawn), the inhibition is -1.75%. Take `N#CCN(C(=O)COC(=O)C1CC2CCCC(C1)C2=O)c1ccccc1` (stereo not drawn): the inhibition was 0.44%.

Turning to `Cc1ccc(C(O)P(=O)(OC(C)C)c2ccc(N(C)C)cc2)cc1` (stereo not drawn), the inhibition is 0.612%. For the molecule `COc1ccc(Cl)cc1NC(=O)CN(C)C(=O)c1cn(-c2ccccc2)nc1-c1cccs1`, the inhibition is -1.26%. Regarding `Cc1cc(OCC(=O)N2CCN(c3ncccn3)CC2)ccc1Cl`, the inhibition was -3.44%. As for `CC[C@]1(C(=O)OC)[C@H]2C(=O)N(Cc3ccccc3)C(=O)[C@H]2[C@H]2CN=C(SCc3ccc(C#N)cc3)N21`, the figure is -7.96%. For `Cc1ccc(O)c(-c2cc(C(=O)Nc3c(C)n(C)n(-c4ccccc4)c3=O)[nH]n2)c1`, the inhibition is -2.28%. As to `Cc1ccc(N(Cc2ccc(C(=O)Nc3ccccc3C(=O)NCc3ccco3)cc2)S(C)(=O)=O)cc1C`, the inhibition is -1.65%. Turning to `O=C(O)c1ccc(N/N=C/c2cn(-c3ccccc3)nc2-c2cccs2)cc1`, the inhibition was 23.7% (active).

Regarding `O=C(OCc1ccc([N+](=O)[O-])cc1)C1CC(=O)N(Cc2ccccc2Cl)C1` (stereo not drawn), the inhibition is -0.71%. Under `Cc1nnc(Nc2ccccc2F)s1` stands -1.11%. As for `CC1CCCCC1NC(=O)c1cc(=O)[nH]c2ccccc12` (stereo not drawn), the inhibition was -0.133%. Under `CCCCN=C1N/C(=C\c2ccco2)C(=O)N1c1ccccc1` stands -0.549%. As to `O=C(CN1C(=O)NC2(CCCC2)C1=O)NCC1CCCO1` (stereo not drawn), the inhibition was -1.47%. As for `COC(=O)C1CC2=C(CC(C)(C)CC2=O)N(c2ccccc2)C1=O` (stereo not drawn), the figure is 1.35%. Consider `COc1ccc(NC(=O)CN(C)C(=O)c2cccc(S(=O)(=O)N3CCN(c4ccccc4)CC3)c2)cc1`, for which the inhibition was -1.23%. On to `O=S(=O)(c1ccc(SCc2ccc(Br)cc2)nc1)N1CCOCC1`, for which the inhibition was -1.66%. Take `Cc1ccc(S(=O)(=O)N(C)C)cc1NC(=O)COC(=O)c1c(C)noc1C`: the inhibition was -3.04%.

`O=C(Cn1nnc(-c2ccccc2)n1)N/N=C/c1ccc(-c2ccc(Cl)cc2)o1`: the inhibition was -1.53%.

Regarding `CCCCn1c(N)c(N2CCOCC2)c(=O)n(CC(=O)NCCc2ccccc2)c1=O`, the inhibition is 0%. For `CCN1CC(CN(C)Cc2nc(-c3ccc(Cl)cc3)no2)CC1=O` (stereo not drawn), the inhibition is -0.366%.

Take `CC(C(=O)N1CCOCC1)N1c2cccc3cccc(c23)S1(=O)=O` (stereo not drawn): the inhibition is -1.36%.

Consider `COc1cccc(/C=N/Nc2ccc(S(=O)(=O)Nc3ccccc3C(=O)O)cc2[N+](=O)[O-])c1O`, for which the inhibition was 35.4% (active). On to `CCN(CC)C(=O)C1=C(C)N(Cc2ccc(F)cc2)C(=O)C(CC(=O)NC2CCCC2)C1` (stereo not drawn), for which the inhibition is -3.83%.

As to `COCCN1Cc2cccc(C(=O)Nc3ccccc3OC)c2C1=O`, the inhibition is -3.48%. Under `CCCn1c(=S)[nH]c2ccc(C(F)(F)F)cc21` stands -2.34%; under `O=S(=O)(NCCCCCCNS(=O)(=O)c1c(F)cccc1F)c1ccc2c(c1)OCCO2`, -2.1%. On to `C=CCn1c(SCc2cc(C(=O)OC)c(C)o2)nnc1-c1ccncc1`, for which the inhibition is -3.43%. As to `COc1cc(CNCc2ccc(OC)c3ccccc23)cc(OC)c1OC`, the inhibition was -0.377%. As to `COC(=O)c1ccc(CNC(=O)c2ccc(S(=O)(=O)N3CCCCCC3)cc2)cc1`, the inhibition was 1.15%. Under `Cc1ccc(N2CCN(S(=O)(=O)c3ccc(F)cc3)CC2)c(C)c1` stands -3.77%; under `COc1ccc(C(CNC(=O)c2cccc(S(=O)(=O)Nc3ccccc3Cl)c2)N2CCOCC2)cc1` (stereo not drawn), 0.098%; under `CNS(=O)(=O)c1cnccc1N1CCN(c2cccc(C)c2)CC1`, -0.922%. As for `Cc1nn(C(C)CC(=O)O)c(C)c1C` (stereo not drawn), the inhibition was -1.05%.

As to `O=C(OCC(=O)N1CCN(c2ccccc2)CC1)c1ccc([N+](=O)[O-])s1`, the inhibition is 0.124%. `CCC(C)N1C(=O)S/C(=C/c2ccc(Sc3nc4ccccc4[nH]3)o2)C1=O` (stereo not drawn): the inhibition is -0.197%.

Turning to `COc1cccc(OCC(O)CNC(=O)c2oc3c(C)c(C)ccc3c2C)c1` (stereo not drawn), the inhibition is -2.55%. As for `CCCN(C(=O)c1nc2nccc(C)n2n1)c1c(N)n(Cc2ccccc2)c(=O)[nH]c1=O`, the inhibition is 0.906%. As to `CSC1=NC2(C)CCCCC2C12C=CC(=O)C=C2` (stereo not drawn), the inhibition was -1.74%. For `C=CC(=O)OCCOCCOCCOCCOC(=O)C=C`, the inhibition is -2.6%.

Consider `CC(=O)Nc1cccc(/C(C)=N/NC(=O)c2c(-c3ccccc3Cl)noc2C)c1`, for which the inhibition is -2.25%. As for `COC(=O)c1ccc(CSc2nnc(NC(C)C)s2)cc1`, the figure is -3.65%.

As for `CO[C@@H]1[C@@H](OC(N)=O)[C@@H](O)C(Oc2ccc3c(O)c(NC(=O)c4ccc(O)c(CC=C(C)C)c4)c(=O)oc3c2C)OC1(C)C` (stereo partly drawn), the inhibition was -2.46%.

In the case of `CCC(=O)Nc1cccc(NC(=O)CSc2nnc(-c3ccc(NS(C)(=O)=O)cc3)n2C)c1`, the inhibition was 1.19%. As to `c1ccc(CCN2CN=C(Nc3nc4ccccc4o3)NC2)cc1`, the inhibition was -1.13%. On to `Cc1ccc(C)c2c1cc(C)c1nnc(SCC(=O)Nc3cccc(C(=O)O)c3)n12`, for which the inhibition was -2.19%. With `COCCNC(=O)Nc1ccc2nc(-c3ccco3)c(-c3ccco3)nc2c1`, the inhibition was 20.8% (active). Take `O=C(C1Cc2ccccc2CN1C(=O)c1ccco1)N1CCN(c2ccccc2)CC1` (stereo not drawn): the inhibition is -0.0045%.

In the case of `O=Nc1c(O)cc(O)c2ccccc12`, the inhibition is -1.75%. Consider `O=C(O)c1[nH]c2ccccc2c1C(c1cccc(O)c1)c1c(C(=O)O)[nH]c2ccccc12`, for which the inhibition was 28.9% (active). For the molecule `CCN(CC)S(=O)(=O)c1ccc(N2CC(C(=O)NCc3cccnc3)CC2=O)cc1` (stereo not drawn), the inhibition is -2.96%. On to `Cn1c(=O)cc(SCC(=O)N2CCCC2)c2cc(Cl)ccc21`, for which the inhibition was -4.85%.

In the case of `O=C(NCCc1ccco1)c1ccc(OCc2cn3ccccc3n2)cc1`, the inhibition is -3.83%.

On to `COC(=O)C1=C(C)N(C(C)c2ccccc2)C(=O)/C1=C\c1ccco1` (stereo not drawn), for which the inhibition is -2.87%. With `CC(C)CNC(=O)C(=O)NCC(c1ccc2c(c1)OCO2)N1CCOCC1` (stereo not drawn), the inhibition is -1.64%. Under `CC/C(=N\NC(=O)c1ccccc1Cl)c1ccc(Br)s1` stands -2.73%; under `COc1c(C)cc(C(=O)C2CCCN(S(=O)(=O)c3c(C)noc3C)C2)cc1C` (stereo not drawn), -0.846%; under `O=[N+]([O-])c1ccc(C=Nc2ccc(Cl)cc2Cl)s1`, -1.01%. On to `COc1cccc(C(=O)N/N=C(\C)c2cccc(NC(=O)c3ccc(F)cc3)c2)c1OC`, for which the inhibition was -4.93%. In the case of `CC1CCN(c2ccc(C(=O)Nc3nnc(C4CC4)s3)cc2[N+](=O)[O-])CC1`, the inhibition was -1.32%.

A word on the inhibition: it is the relative decrease from the control value, in per cent.
